Compound activity from PubChem BioAssay.
An excerpt weighted towards active compounds, which were near 3% of everything screened.
TWEAK-Fn14 inh = inhibitors of TWEAK-Fn14 signaling, primary screen, luciferase reporter cells, uHTS. TWEAK-stimulated Fn14 reporter cells, luciferase luminescence, 8 h. inhibition, % at 10 µM. 360,000 tested, 2% active. AID 1159606, 2016; in the data active = inhibition above about 50%
LGR2 inh = inhibitors of bursicon-induced LGR2 CRE-luciferase signal, primary screen, cell-based, HEK293, CRE-luciferase reporter, bursicon stimulation. 380,000 tested, 0.35% active. Drosophila bursicon receptor LGR2 (rickets). inhibition, % at 9.99 µM. bursicon-stimulated, 4 h;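 active = drop in luminescence signal, shown as inhibition above about 50% in the replicate tests, limit read from the data, passing the limit was not always enough; inconclusive = probably only some replicates passing the limit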;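 note: agonist challenge used bursicon conditioned medium at about half maximal strength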
TROY signal inh = inhibitors of TROY-driven NF-kB signaling, primary screen, Q293 LMP1-TROYcd cells, NF-kB luciferase, uHTS | Q293 LMP1-TROYcd NF-kB luciferase reporter, 4 h | inhibition, % at 10 µM | 360,000 tested, 0.98% active | AID 1347056, 2019;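 active = compounds whose plate-normalised and pattern-corrected inhibition of the luciferase reporter signal at the single screening dose is 50% or more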
MITF act = activators of MITF-driven TRPM1 promoter reporter, primary screen, cell-based, SK-MEL-5, luciferase, single point; SK-MEL-5 TRPM1-promoter luciferase, 24 h; % of positive control, neutral wells = 0; activation, % at 12.5 µM; 300,000 tested, 0.75% active;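 active = mean activation of at least 80% with every replicate also reaching 80%; inconclusive = mean reaches 80% but some replicate falls short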;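 note: 0% = neutral control wells and 100% = parthenolide positive control wells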
EBV LMP1 NFkB = EBV LMP1-driven NF-kappaB luciferase reporter inhibitors, primary screen, cell-based, luminescence, single point | AID 504558, 2011 | LMP1-induced NF-kappaB luciferase reporter cells | 350,000 tested, 0.69% active | inhibition, % at 12.5 µM; in the data active = inhibition above about 41%; inconclusive = no clear call, values can overlap the other calls;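 note: 0% = neutral control wells and 100% = reference inhibitor control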
MITF TRPM1 inh = inhibitors of MITF-dependent TRPM1 promoter reporter, primary screen, cell-based, SK-MEL-5, single point, luciferase; inhibition, % at 12.5 µM; 330,000 tested, 0.83% active; SK-MEL-5 TRPM1 promoter luciferase, 24 h;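 active = mean inhibition across replicates of 60% or more, whatever share of single replicates reaches that level; inconclusive = some that reach 60%, reason not given; inactive = mean inhibition across replicates below 60%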
* marks the source's active call; other numbers are inactive results; ? = inconclusive; · = no result shown; ! = not confirmed by another sample.

SMILES | TWEAK-Fn14 inh | LGR2 inh | TROY signal inh | MITF act | EBV LMP1 NFkB | MITF TRPM1 inh
CC(C)C#Cc1cnc2c(c1)C(=O)N([C@H](C)CO)C[C@H](C)[C@H](CN(C)C(=O)Nc1ccccc1F)O2 | · | -0.8 | · | · | · | ·
NNc1nc2sc3c(c2c(=O)n1Cc1ccccc1)CCC3 | -20.6 | -10.6 | -5.1 | · | -8.5 | 3.3
O=C(CNC(=O)c1cccs1)c1ccc([N+](=O)[O-])cc1 | -27.1 | -17.1 | -26.6 | 69.2 | -6.8 | -53.4
CCOC(=O)C(C)(C)Sc1ncnc2nc[nH]c12 | 14.3 | · | 6.3 | 8.3 | 10.3 | -9.0
O=C(NCC[C@H]1CC[C@@H](NC(=O)c2cnccn2)[C@@H](CO)O1)c1ccc2c(c1)OCO2 | · | 7.9 | · | · | · | ·
COc1ccc(N(C(=O)c2cccnc2)S(=O)(=O)c2ccc3c4c(cccc24)C(=O)N3C)cc1 | 64.2* | 33.5 | 47.1 | 5.0 | 0.0 | -3.1
COc1ccc(C(=O)/C=C/C(=O)N(CC(=O)NC2CCCCC2)CC2CCCO2)c(O)c1 (stereo unspecified) | 83.6* | 104.1* | 50.2* | -97.8 | 28.9 | 98.3*
COc1ccc(-c2ccc(C3[C@H]4CNC[C@@H]3N4C(=O)Nc3ccccc3F)cc2)cc1 (stereo partly specified) | · | 17.6 | · | · | · | ·
N#CC1=C(SCC(=O)Nc2ccc(C(=O)O)cc2)NC(=O)CC1c1ccco1 (stereo unspecified) | 97.9* | 7.7 | -1.9 | -10.7 | 4.7 | 11.3
O=c1c(Cl)c2oc3ccccc3nc-2c2ccccc12 | -36.8 | · | -21.8 | -66.0 | -13.3 | 63.3*
COc1ccc(Nc2ncnc3ccc(Br)cc23)cc1OC | 5.8 | · | 6.7 | 14.9 | 13.7 | -15.8
O=C(c1sc2cc([N+](=O)[O-])ccc2c1Cl)N1CCOCC1 | -0.9 | 9.5 | -0.6 | -1.7 | 60.8* | 1.6
Cn1c(/C=C/c2ccc(Cl)cc2)c([N+](=O)[O-])c(=O)n(C)c1=O | 56.4* | ? | 4.0 | -59.7 | -0.5 | ?
Cc1ccc(-c2csc3ncnc(N4CCN(C(=O)c5ccco5)CC4)c23)cc1 | 10.8 | 0.7 | 4.8 | -3.7 | 0.2 | 3.4
C[C@@H]1CN([C@@H](C)CO)C(=O)c2cc(NC(=O)Cn3cnnn3)ccc2O[C@@H]1CN(C)C(=O)NC1CCCCC1 | · | 0.4 | · | · | · | ·
O=C(Nc1ccc2c(c1)OCO2)c1c(Cl)nc2sccn12 | -11.0 | · | -34.4 | 93.6* | -18.8 | -93.0
N#C[C@H]1[C@@H](c2ccc(-c3ccccc3F)cc2)[C@H](CO)N1C(=O)Cc1ccccc1 | · | 15.2 | · | · | · | ·
CCOC(=O)C1=C(C)NC(C)=C(C(=O)OCC)C1c1cccc([N+](=O)[O-])c1 | 4.1 | -10.5 | 16.0 | · | -11.3 | ·
O=C(Nc1ccc(Br)cc1)c1ccccc1Br | -17.2 | -61.1 | -53.0 | 101.1* | -32.1 | -88.8
O=C(CN1C(=O)c2ccccc2S1(=O)=O)NCc1ccccc1Cl | -9.5 | 6.7 | -5.1 | 1.3 | -0.4 | -1.3
C=CC[C@@H](CC(=O)N(CCO)Cc1ccccc1)C(=O)N[C@H](COC(=O)[C@@H](CC=C)Cc1ccc(F)cc1)Cc1ccccc1 | 18.5 | -2.9 | 31.3 | -1.2 | -4.1 | -2.7
CCNC(=O)c1ccc(NS(=O)(=O)c2ccc3[nH]c(=O)[nH]c3c2)cc1 | -4.3 | 7.8 | 10.3 | 3.5 | 0.8 | -1.4
CCC(=O)N1C[C@@H](C)[C@@H](OC)CN(C)C(=O)c2cc(NC(=O)c3cc(C)on3)ccc2OC[C@@H]1C | · | -24.3 | · | · | · | ·
COc1cccc(NC(=O)N(C)C[C@@H]2Oc3cc(C#Cc4ccc(F)cc4)ccc3S(=O)(=O)N([C@@H](C)CO)C[C@H]2C)c1 | · | 1.1 | · | · | · | ·
Cc1cc(Cl)n2c(nc3cc(F)c(F)cc32)c1C#N | 68.8* | 30.6 | 36.5 | -97.8 | 6.5 | 98.0*
SMILES | TWEAK-Fn14 inh | LGR2 inh | TROY signal inh | MITF act | EBV LMP1 NFkB | MITF TRPM1 inh
COc1ccc(C(=O)N/N=C/c2cc(Br)ccc2O)cc1OC | -41.5 | 9.5 | 25.7 | -59.9 | 11.3 | 65.6*
CCCc1cc(=O)n2[nH]cc(-c3ccc(Cl)cc3)c2n1 | 33.2 | 9.2 | 31.4 | · | 44.1* | 20.8
C[C@H](O)C#Cc1cnc2c(c1)C(=O)N([C@@H](C)CO)C[C@@H](C)[C@H](CN(C)CC1CCCCC1)O2 | · | 24.2 | · | · | · | ·
COc1ccccc1NC(=O)N[C@@H]1CC[C@H](CCNS(=O)(=O)c2ccc(C)cc2)O[C@H]1CO | · | 10.3 | · | · | · | ·
Clc1ccccc1C1=Nn2c(nnc2-c2ccncc2)SC1 | 63.9* | · | 48.6 | 25.6 | 55.6* | -17.5
O=C1c2[nH]nc(-c3ccccc3O)c2C(c2cccc(Cl)c2)N1Cc1ccco1 (stereo unspecified) | 29.1 | · | 24.3 | -10.4 | 0.9 | 8.5
C=CCn1c(SCC(=O)c2[nH]c(C)c(C(=O)OCC)c2C)nc2scc(-c3ccc(OC)c(OC)c3)c2c1=O | -56.5 | -1.9 | 15.9 | -102.1 | -0.9 | 102.0*
COc1ccccc1Nc1nc(C)cs1 | 5.8 | · | -10.3 | 88.8*! | -4.4 | -88.5
O=C(C[C@@H]1CC[C@H]2[C@@H](COC[C@@H](O)CN2CC2CCOCC2)O1)N1CCOCC1 | · | -3.3 | · | · | · | ·
O=C(c1ccccc1)c1ccc(OCCCN2CCCC2)cc1 | 0.0 | -19.2 | -15.8 | 4.0 | -2.2 | -1.4
CN(C)CCCN(C(=O)c1ccc([N+](=O)[O-])s1)c1nc2cc3c(cc2s1)OCCO3 | 40.1 | 6.4 | -3.4 | -66.5 | -12.1 | 66.9*
COc1ccc(O)c(/C=N/c2nc3ccccc3n2C)c1 | 8.2 | 12.6 | 10.8 | 12.5 | 89.9* | -16.3
O=C(NC(=S)Nc1ccc(N2CCCCC2)cc1)c1ccco1 | 8.8 | -38.2 | 2.0 | 110.1* | -25.4 | -111.5
COc1cccc(S(=O)(=O)N2CC3(CCN(C)CC3)c3c([nH]c4cc(OC)ccc34)[C@@H]2CO)c1 | · | -6.5 | · | · | · | ·
O=C(c1ccc(S(=O)(=O)c2ccc(F)cc2)c([N+](=O)[O-])c1)N1CCCCCC1 | 76.5* | 45.5 | 42.9 | -48.0 | 18.8 | 47.8
Cc1csc(NC(=O)C2CCCC2)n1 | 62.2* | -21.1 | · | 21.2 | -12.9 | -22.3
CCOc1ccc(OCc2cccc(C(=O)N/N=C/c3cccnc3)c2)cc1 | -17.3 | ? | -25.7 | -58.7 | 74.8* | 56.9
O=C(Nc1ccccn1)NC1CCCCC1 | -5.9 | · | -13.3 | 7.1 | 84.4* | -7.7
O=C(COC(=O)c1ccccc1Cc1ccccc1)Nc1ccc(SC(F)F)cc1 | -6.8 | -115.8 | 9.1 | 54.4 | -33.6 | -63.6
O=C(COC(=O)c1nc(Cl)c(Cl)c(Cl)c1Cl)c1ccc[nH]1 | 48.8 | -3.2 | 67.2* | -17.0 | -11.6 | 20.9
Cc1ccc(/C=C2\CCOC2=O)cc1 | -0.6 | -7.2 | -3.3 | 1.6 | 8.9 | -5.1
COc1ccccc1N(Cc1cc(=O)[nH]c2ccccc12)C(=O)c1ccccc1 | 80.6* | 3.1 | 81.7* | -9.5 | -6.8 | 2.7
O=C1c2ccccc2C(=O)c2cc(N3CCCCC3)ccc21 | 101.4* | 97.4* | 82.8* | -43.4 | 44.8* | 44.4
